# Reference: PubChem BioAssay (Tox21)
# Several values for one entry are separate records, joined by “and”; a condition that tells them apart may be missing. Identical values can stand only once. Results filed as inconclusive are left out. Entries that show only a call come without a potency. The source holds several records for some structures; these can differ, active in one and inactive in another. Activity calls are given as the source filed them. Unless noted, calls follow the shape of the dose curve; as a rule, active = well fitted curve in the direction sought with a large enough effect in the repeat runs; inconclusive = weak or mixed curves; inactive = no such curve, though single readings can be large; an effect the other way counts as inactive or inconclusive.
# Experiments:
# [1] = qHTS assay to identify small molecule agonists of the hypoxia (HIF-1) signaling pathway - cell viability counter screen (AID 1224844; calls by dose curve; also: nearly all actives have a fitted effect of over 50% in size; also: potency is read from the fitted curve at half-maximal effect)
# Procedure, shortened: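 Viability counter screen: HRE-bla ME-180 cells plated 5 hrs before compound addition, treated 17 hrs at 37C and 5% CO2, then CellTiter-Glo added after the FRET reporter read; luminescence after 30 min.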
# [2] = qHTS assay to identify small molecule agonists of H2AX (AID 1224845; active = well fitted activation curve with a large enough effect in the signal ratio in the repeat runs, not every such curve was filed as active; the % refers to the signal ratio)
# Procedure, shortened: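 Wild-type CHO-K1 cells plated overnight, then exposed 3 hr at 37C to compounds at 15 concentrations (0.76% DMSO). Lysed, then HTRF anti-pH2AX(S139)-cryptate/anti-H2AX-d2 detection after 24 hr at room temperature; emissions 665 and 620 nm.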
# [3] = qHTS assay to identify small molecule agonists of the hypoxia (HIF-1) signaling pathway (AID 1224846; active = well fitted activation curve with a large enough effect in the signal ratio in the repeat runs, not every such curve was filed as active; the % refers to the signal ratio)
# Procedure, shortened: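 Agonist mode reporter screen. ME-180 cells stably expressing bla under HRE control received test compounds in DMSO for 17 hrs (37C, 5% CO2), and beta-lactamase activity was then detected with the CCF4-AM FRET substrate.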
# [4] = qHTS assay to identify small molecule agonists of H2AX - cell viability counter screen (AID 1224847; calls by dose curve; also: top concentration of the series differs between compounds; nearly all actives have a fitted effect of over 30% in size)
# Procedure, shortened: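 We seed wild-type CHO-K1 cells overnight, treat them for 3 hr at 37C with compounds in 15-concentration series, and quantify remaining viability by CellTiter-Glo luminescence.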
# [5] = qHTS assay to identify small molecule antagonists of the estrogen related receptor (ERR) signaling pathway from Tox21 library (AID 1224848); also: nearly all actives have a fitted effect of over 50% in size; also: potency is read from the fitted curve at half-maximal effect
# Procedure, shortened: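 First, 2,000 ERR cells per well were plated and held 6 h at 37 C/5% CO2. Next, compounds in DMSO were pinned in and left 18 h at 37 C. Finally, ONE-Glo was added and luminescence read after 30 min at room temperature.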
# [6] = qHTS assay to identify small molecule agonists of the estrogen related receptor (ERR) signaling pathway from Tox21 library (AID 1224849; calls by dose curve; also: nearly all actives have a fitted effect of over 15% in size); conditions: ERR reporter cell line, ONE-Glo luciferase, 18 h
# Procedure, shortened: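 Quantitative HTS in agonist format: NTP ERR cell line, compounds transferred in DMSO after 6 h plating, 18 h incubation at 37 C, ONE-Glo luminescence endpoint.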
# [7] = qHTS RealTime-Glo MT Cell Viability Assay in HepG2 cells - 24 hour (AID 1224867); also: nearly all actives have a fitted effect of over 50% in size
# Procedure, shortened: (§1)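 Compound treatment began 5 h after plating HepG2 cells (600/well) with NanoLuc luciferase and prosubstrate. Plates stayed at 37 C for 40 h; luminescence was captured at six time points, 0 h through 40 h.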
# [8] = qHTS RealTime-Glo MT Cell Viability Assay in HEK293 cells - 32 hour (AID 1224868); also: top concentration of the series differs between compounds; nearly all actives have a fitted effect of over 50% in size
# Procedure, shortened: (§2)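 Quantitative high-throughput screen of the Tox21 10K library in HEK293: cells and RealTime-Glo reagents plated together, compound added at 5 h, luminescence monitored through 40 h at 37 C.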
# [9] = A CellTox Green Cytotoxicity Assay to monitor cytotoxicity in HEK293 cells - 0 hour (AID 1224869); also: nearly all actives have a fitted effect of over 50% in size
# Procedure, shortened: (§3)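 Dead-cell fluorescence measured kinetically: asymmetric cyanine dye, HEK293, 600 cells/well, 5 h settle, 23 nL cpd/DMSO, 37 C, reads 0–40 h every 8 h.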
# [10] = qHTS RealTime-Glo MT Cell Viability Assay in HepG2 cells - 40 hour (AID 1224870); also: nearly all actives have a fitted effect of over 50% in size
# Procedure, shortened: (§4)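 HepG2 cells mixed with RealTime-Glo MT reagents (NanoLuc plus cell-permeant prosubstrate) were seeded at 600 cells/well, incubated 5 h at 37 C/5% CO2, then pinned with compounds in DMSO; nonlytic luminescence tracked viability during 40 h treatment.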
# [11] = A CellTox Green Cytotoxicity Assay to monitor cytotoxicity in HEK293 cells - 40 hour (AID 1224871); also: nearly all actives have a fitted effect of over 45% in size; also: potency is read from the fitted curve at half-maximal effect
# Procedure, shortened: as §3
# [12] = qHTS RealTime-Glo MT Cell Viability Assay in HEK293 cells - 16 hour (AID 1224872)
# Procedure, shortened: as §2
# [13] = qHTS RealTime-Glo MT Cell Viability Assay in HepG2 cells - 8 hour (AID 1224873); also: nearly all actives have a fitted effect of over 55% in size
# Procedure, shortened: as §4
# [14] = qHTS RealTime-Glo MT Cell Viability Assay in HEK293 cells - 40 hour (AID 1224874); conditions: RealTime-Glo luminescence; max response: stronger effect = lower value; also: nearly all actives have a fitted effect of over 50% in size
# Procedure, shortened: (§5)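 600 HEK293 cells per well, dispensed already mixed with RealTime-Glo MT reagents. Compound dosing came 5 h later. The same wells were read for luminescence at 0, 8, 16, 24, 32 and 40 h of exposure at 37 C.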
# [15] = A CellTox Green Cytotoxicity Assay to monitor cytotoxicity in HEK293 cells - 24 hour (AID 1224875); also: nearly all actives have a fitted effect of over 45% in size
# Procedure, shortened: as §3
# [16] = A CellTox Green Cytotoxicity Assay to monitor cytotoxicity in HepG2 cells - 16 hour (AID 1224876); also: nearly all actives have a fitted effect of over 45% in size; also: potency is read from the fitted curve at half-maximal effect
# Procedure, shortened: (§6)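 First, HepG2 cells (600/well) mixed with reagent were plated; second, after 5 h at 37 C they received compounds via pintool; third, fluorescence was measured at 0 h through 40 h at 8 h intervals.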
# [17] = qHTS RealTime-Glo MT Cell Viability Assay in HepG2 cells - 32 hour (AID 1224877); also: nearly all actives have a fitted effect of over 55% in size
# Procedure, shortened: as §1
# [18] = A CellTox Green Cytotoxicity Assay to monitor cytotoxicity in HepG2 cells - 24 hour (AID 1224878); also: nearly all actives have a fitted effect of over 45% in size
# Procedure, shortened: as §6
# [19] = A CellTox Green Cytotoxicity Assay to monitor cytotoxicity in HepG2 cells - 40 hour (AID 1224879); also: nearly all actives have a fitted effect of over 40% in size; also: potency is read from the fitted curve at half-maximal effect
# Procedure, shortened: as §6
# [20] = qHTS RealTime-Glo MT Cell Viability Assay in HEK293 cells - 0 hour (AID 1224880)
# Procedure, shortened: as §5
smiles,measurement,setting,value
CS(=O)(=O)c1ccc(Cl)cc1,Potency,[1],inactive
same,Potency,[2],inactive
same,outcome,[3],inactive
same,Potency,[4],inactive
same,Potency,[5],inactive
same,"activity change, positive = activation",[6]; at 92.4 µM (top of the series),8.49% (inactive)
same,Potency,[7],inactive
same,Potency,[8],inactive
same,Potency,[9],inactive
same,Potency,[10],inactive
same,Potency,[11],inactive
same,Potency,[12],inactive
same,Potency,[13],inactive
same,max response,[14],-0.177% (inactive) and 6.75% (inactive)
same,Potency,[15],inactive
same,Potency,[16],inactive and 38.9 µM (active)
same,Potency,[17],inactive
same,Potency,[18],inactive
same,Potency,[19],inactive
same,Potency,[20],inactive
COC(=O)/C=C\C(=O)OC,Potency,[1],inactive
same,Potency,[2],inactive
same,outcome,[3],inactive
same,Potency,[4],inactive
same,Potency,[5],inactive
same,"activity change, positive = activation",[6]; at 42.5 µM (top of the series),7.01% (inactive)
same,"activity change, positive = activation",[6]; at 92.4 µM (top of the series),2.62% (inactive)
same,Potency,[7],inactive
same,Potency,[8],inactive
same,Potency,[9],inactive
same,Potency,[10],inactive
same,Potency,[11],inactive
same,Potency,[12],inactive
same,Potency,[13],inactive
same,max response,[14],12.2% (inactive) and 10.6% (inactive)
same,Potency,[15],inactive
same,Potency,[16],inactive
same,Potency,[17],inactive
same,Potency,[18],inactive
same,Potency,[19],inactive
same,Potency,[20],inactive
O=[N+]([O-])c1ccccc1C(F)(F)F,Potency,[1],inactive
same,Potency,[2],inactive
same,outcome,[3],inactive
same,Potency,[4],inactive
same,Potency,[5],inactive
same,"activity change, positive = activation",[6]; at 92.4 µM (top of the series),-5.97% (inactive) and 7.68% (inactive)
same,Potency,[7],inactive
same,Potency,[8],inactive
same,Potency,[9],inactive
same,Potency,[10],inactive
same,Potency,[11],inactive
same,Potency,[12],inactive
same,Potency,[13],inactive
same,Potency,[15],inactive
same,Potency,[16],inactive
same,Potency,[17],inactive
same,Potency,[18],inactive
same,Potency,[19],inactive
same,Potency,[20],inactive
CCCCC(CC)COC(=O)c1ccc(C(=O)OCC(CC)CCCC)cc1 (stereo not given),Potency,[1],inactive
same,Potency,[2],inactive
same,outcome,[3],inactive
same,Potency,[4],inactive
same,Potency,[5],inactive
same,"activity change, positive = activation",[6]; at 92.4 µM (top of the series),-0.0437% (inactive)
same,Potency,[7],inactive
same,Potency,[8],inactive
same,Potency,[9],inactive
same,Potency,[10],inactive
same,Potency,[11],inactive
same,Potency,[12],inactive
same,Potency,[13],inactive
same,max response,[14],10.3% (inactive) and 17.5% (inactive)
same,Potency,[15],inactive
same,Potency,[16],inactive
same,Potency,[17],inactive
same,Potency,[18],inactive
same,Potency,[19],inactive
same,Potency,[20],inactive
O=[N+]([O-])c1cc(C(F)(F)F)ccc1Cl,Potency,[1],inactive
same,Potency,[2],inactive
same,outcome,[3],inactive
same,Potency,[4],inactive
same,Potency,[5],inactive
same,"activity change, positive = activation",[6]; at 92.4 µM (top of the series),3.85% (inactive)
same,Potency,[7],inactive
same,Potency,[8],inactive
same,Potency,[9],inactive
same,Potency,[10],inactive
same,Potency,[11],inactive
same,Potency,[12],inactive
same,Potency,[13],inactive
same,max response,[14],-1.22% (inactive) and -0.472% (inactive)
same,Potency,[15],inactive
same,Potency,[16],inactive
same,Potency,[17],inactive
same,Potency,[18],inactive
same,Potency,[19],inactive
same,Potency,[20],inactive
C=C1C[C@]23C[C@@]1(O)CC[C@H]2[C@@]12C=C[C@H](O)[C@@](C)(C(=O)O1)[C@H]2[C@@H]3C(=O)O,Potency,[1],inactive
same,Potency,[2],inactive
same,outcome,[3],inactive
same,Potency,[4],inactive
same,Potency,[5],inactive
same,"activity change, positive = activation",[6]; at 92.4 µM (top of the series),4.32% (inactive) and 5.25% (inactive)
same,Potency,[7],inactive
same,Potency,[8],inactive
same,Potency,[9],inactive
same,Potency,[10],inactive
same,Potency,[11],inactive
same,Potency,[12],inactive
same,Potency,[13],inactive
same,max response,[14],3.96% (inactive) and 1.17% (inactive)
same,Potency,[15],inactive
same,Potency,[16],inactive
same,Potency,[17],inactive
same,Potency,[18],inactive
same,Potency,[19],inactive
same,Potency,[20],inactive
CC1=CC(=O)CC(C)(C)C1,Potency,[1],4.49 µM (active) and inactive
same,Potency,[2],inactive
same,outcome,[3],inactive
same,Potency,[4],inactive
same,Potency,[5],14.1 µM (active) and inactive
same,"activity change, positive = activation",[6]; at 92.4 µM (top of the series),-82.9% (inactive) and 7.49% (inactive)
same,Potency,[7],inactive
same,Potency,[8],inactive
same,Potency,[9],inactive
same,Potency,[10],inactive
same,Potency,[11],25.3 µM (active) and inactive
same,Potency,[12],inactive
same,Potency,[13],inactive
same,max response,[14],9.76% (inactive)
same,Potency,[15],inactive
same,Potency,[16],inactive
same,Potency,[17],inactive
same,Potency,[18],inactive
same,Potency,[19],25.3 µM (active) and inactive
same,Potency,[20],inactive
CC(C=O)Cc1ccc(C(C)(C)C)cc1 (stereo not given),Potency,[1],inactive
same,Potency,[2],inactive
same,outcome,[3],inactive
same,Potency,[4],inactive
same,Potency,[5],inactive
same,"activity change, positive = activation",[6]; at 92.4 µM (top of the series),-5.89% (inactive) and -7.2% (inactive)
same,Potency,[7],inactive
same,Potency,[8],inactive
same,Potency,[9],inactive
same,Potency,[10],inactive
same,Potency,[11],inactive
same,Potency,[12],inactive
same,Potency,[13],inactive
same,max response,[14],0.145% (inactive) and -7.53% (inactive)
same,Potency,[15],inactive
same,Potency,[16],inactive
same,Potency,[17],inactive
same,Potency,[18],inactive
same,Potency,[19],inactive
same,Potency,[20],inactive
CC(=O)OCc1ccc2c(c1)OCO2,Potency,[1],inactive
same,Potency,[2],inactive
same,outcome,[3],inactive
same,Potency,[4],inactive
same,Potency,[5],inactive
same,"activity change, positive = activation",[6]; at 92.4 µM (top of the series),-6.11% (inactive) and 0.823% (inactive)
same,Potency,[7],inactive
same,Potency,[8],inactive
same,Potency,[9],inactive
same,Potency,[10],inactive
same,Potency,[11],inactive
same,Potency,[12],inactive
same,Potency,[13],inactive
same,max response,[14],2.92% (inactive) and 8.23% (inactive)
same,Potency,[15],inactive
same,Potency,[16],inactive
same,Potency,[17],inactive
same,Potency,[18],inactive
same,Potency,[19],inactive
same,Potency,[20],inactive
COCN(COC)c1nc(N(COC)COC)nc(N(COC)COC)n1,Potency,[1],inactive
same,Potency,[2],inactive
same,outcome,[3],inactive
same,Potency,[4],inactive
same,Potency,[5],inactive
same,"activity change, positive = activation",[6]; at 92.4 µM (top of the series),-2.4% (inactive) and 4.33% (inactive)
same,Potency,[7],inactive
same,Potency,[8],inactive
same,Potency,[9],inactive
same,Potency,[10],inactive
same,Potency,[11],inactive
same,Potency,[12],inactive
same,Potency,[13],inactive
same,max response,[14],-2.02% (inactive) and -0.0674% (inactive)
same,Potency,[15],inactive
same,Potency,[16],inactive
same,Potency,[17],inactive
same,Potency,[18],inactive
same,Potency,[19],inactive
same,Potency,[20],inactive
